# From PubChem BioAssay
# Shown are actives, neighbours in structure and some others; about 7.5% of the full set was active somewhere.
# Luc counter: counter-screen: inhibitors of Kinase-Glo firefly luciferase; Q27757; 0.28% of 200,000 active; Potency, µM (highest dose often 38.3 µM), actives largely listed as inhibitors; Kinase-Glo luciferase, ATP luminescence, 8 min; note: nearly all actives have a fitted effect of over 60% in size
#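 Kinase-Glo luciferase light output from ATP and luciferin was measured with 10 uM ATP, within the enzyme's linear range. Buffer: 50 mM imidazole pH 7.2, 50 mM KCl, 7 mM MgCl2, 0.01% Tween 20, 0.05% BSA; luminescence read after 8 min at ambient temperature.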
# SMN2 splice up: enhancers of SMN2 splice variant expression | Potency, µM (series often up to 46.1 µM), hits mostly activators | HEK293 SMN2-luciferase splicing reporter, luminescence, 30-36 h | 2.8% of 210,000 active; note: nearly all actives have a fitted effect of over 55% in size
#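 qHTS luciferase splicing reporter: luminescence rises when SMN2 exon 7 is included in transfected HEK293 cells. Compound exposure lasted 30-36 h at 37C, with 4.5 mM final sodium butyrate as control, followed by a ONE-Glo read.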
# FLuc counter: counter-screen for miR-21 project: firefly luciferase inhibitors or activators; P08659; purified FLuc, Km substrates, luminescence inhibition; Potency, µM (doses to about 57.5 µM), hits mostly inhibitors; 6.9% of 360,000 active; note: nearly all actives have a fitted effect of over 55% in size
# Target sequence (P08659 whole entry, looked up): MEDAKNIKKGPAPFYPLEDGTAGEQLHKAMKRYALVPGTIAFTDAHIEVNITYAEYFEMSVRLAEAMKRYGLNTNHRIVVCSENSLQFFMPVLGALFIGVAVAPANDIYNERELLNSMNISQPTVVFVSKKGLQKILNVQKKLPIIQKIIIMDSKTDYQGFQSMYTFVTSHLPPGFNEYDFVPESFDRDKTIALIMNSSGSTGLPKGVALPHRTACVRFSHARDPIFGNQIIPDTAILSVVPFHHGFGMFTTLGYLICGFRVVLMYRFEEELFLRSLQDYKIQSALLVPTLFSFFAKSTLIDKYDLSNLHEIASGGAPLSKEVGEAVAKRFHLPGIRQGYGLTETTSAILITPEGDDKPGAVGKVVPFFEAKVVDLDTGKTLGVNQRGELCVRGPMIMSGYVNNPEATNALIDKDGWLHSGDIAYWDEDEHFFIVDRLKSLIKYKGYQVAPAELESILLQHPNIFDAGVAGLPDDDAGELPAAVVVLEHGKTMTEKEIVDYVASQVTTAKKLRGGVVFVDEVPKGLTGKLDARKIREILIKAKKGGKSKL
#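 Biochemical qHTS of compounds, final roughly 60 µM downward over six points, against 10 nM purified firefly luciferase using Km concentrations of substrates (10 uM D-luciferin, 10 uM ATP) in Tris acetate pH 7.5 buffer; luminescence output.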
# Rab9 prom act: Rab9 promoter activation; Huh7 Rab9 promoter-luciferase reporter, luminescence, 24 h; Potency, µM (series often up to 9.22 µM), hits mostly activators; 2.8% of 320,000 active; AID 485297; note: nearly all actives have a fitted effect of over 60% in size
#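 Cell-based reporter: Huh7 stable for Rab9 promoter-driven luciferase, plated in reduced-serum medium with 10% FBS at 1500 cells/well, compound-treated 24 h at 37 °C, luminescence read after 10 min reagent.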
# ELG1 genotoxic: genotoxicity induction in ELG1-luciferase HEK293T cells. HEK293T ELG1-luciferase reporter, luminescence, 16 h. Potency, µM (top dose mostly 46 µM), hits mostly activators. 1.3% of 330,000 active; note: nearly all actives have a fitted effect of over 60% in size
#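 16 hr compound incubation (37 °C, 5% CO2) of HEK293T cells carrying luciferase-tagged ELG1; luciferase then measured by ONE-Glo luminescence after 30 min at RT.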
# NPC1 promoter act: activates the NPC1 promoter | Huh7 NPC1 promoter luciferase reporter, 24 h | Potency, µM (top dose mostly 9.22 µM), usual class: activators | 2.4% of 320,000 active | AID 485313; note: nearly all actives have a fitted effect of over 60% in size
#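 Compounds in DMSO were transferred onto Huh7 NPC1-luciferase reporter cells pre-incubated 2 h; after 24 h at 37 °C, Amplite reagent was dispensed and luminescence recorded 10 min later.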
# A number is an active result; . = inactive; ? = inconclusive; / = not tested or not shown. Calls come from the whole dose curve; as a rule, active = well fitted curve in the direction sought with a large enough effect; inconclusive = small, poorly fitted or top-dose-only effect, or another doubt; inactive = no such curve, though single readings can be large; an effect the other way counts as inactive or inconclusive.
SMILES,Luc counter,SMN2 splice up,FLuc counter,Rab9 prom act,ELG1 genotoxic,NPC1 promoter act
Cc1cccc(NC(=O)/C(C#N)=C\c2ccc(C(=O)O)cc2)c1,.,.,?,.,.,.
COc1ccccc1C(=O)OCC(=O)N1CCC(Cc2ccccc2)CC1,/,/,16.9µM,.,.,.
O=C(OCC(=O)N1CCN(c2ccccc2)CC1)c1ccc(O)cc1O,/,/,.,.,.,.
O=C(N/N=C/c1ccco1)c1cc(C2CC2)[nH]n1,/,/,13.5µM,?,?,?
CN(C)c1nc(N)c(C(=O)Nc2cccnc2)nc1Cl,.,11µM,/,/,/,/
O=C(Nc1ccccc1C(F)(F)F)c1ccccc1Br,.,.,.,.,.,.
Cc1ccc(-n2nc3ccc(NC(=O)c4ccco4)cc3n2)cc1,.,.,9.53µM,?,14.6µM,.
O=C(c1cc(-c2ccc(Cl)cc2Cl)on1)N1CCN(C(=O)c2ccco2)CC1,.,.,30.1µM,.,.,.
COC(=O)CCCCCCCCC(=O)Nc1nc2ccccc2s1,.,.,.,.,.,.
CNc1nn(-c2cccc(Cl)c2)nc1N,.,?,24µM,?,11µM,?
COc1ccc(CNC(=O)c2oc3ccc(S(=O)(=O)N4CCOCC4)cc3c2C)cc1,/,/,.,.,.,.
O=C(O)c1cccc(N/N=C/C2=C(Cl)c3cc(Cl)ccc3SC2)c1,.,0.501µM,1.35µM,0.794µM,0.58µM,0.316µM
Brc1ccccc1/C=N/Nc1ccc2ccccc2n1,.,7.9µM,2.1µM,4.5µM,?,3.5µM
CC(C)Cc1cc(C(=O)Nc2cccc(O)c2)no1,/,/,0.67µM,?,?,?
O=C(NCc1ccco1)c1cc(-c2ccccc2)on1,.,13µM,?,2.8µM,18µM,?
COc1ccc(-c2noc(-c3ccccc3C(=O)NCc3ccco3)n2)cc1OC,.,.,19µM,.,.,.
COc1ccc(-c2cn3nc(N4CCCC(C(=O)Nc5ccc(Cl)cc5C)C4)sc3n2)cc1 (stereo unspecified),/,/,.,/,/,/
O=C(COC(=O)c1cnccn1)c1ccc(Br)cc1,.,.,15µM,.,.,.
CC1(C)Cc2ccccc2C(N/N=C/c2ccc(Cl)cc2)=N1,.,.,17µM,.,.,.
COc1ccccc1N/N=C(\C#N)C(=N)N1CCOCC1,.,?,.,.,.,.
CCC(=O)Nc1ccc2nc(SCc3ccccc3)sc2c1,/,/,15µM,/,/,/
O=C(CSc1nnc(-c2ccccc2Cl)o1)N1CCCc2ccccc21,/,.,24µM,/,/,/
CCCn1c(C)cc(/C=C(\C#N)C(=O)OCC(=O)NC(=O)NCC)c1C,.,.,12µM,.,.,.
Cc1cc(Cl)ccc1OCC(=O)Nc1ccncc1,/,/,15µM,.,?,.
COc1ccc(S(=O)(=O)NCCc2sc(-c3cccc(C)c3)nc2C)cc1,/,/,.,/,/,/
SMILES,Luc counter,SMN2 splice up,FLuc counter,Rab9 prom act,ELG1 genotoxic,NPC1 promoter act
CN1CCN(Cn2cc(/C=C/C(=O)c3ccccc3)c3ccccc32)CC1,.,.,2.4µM,2.8µM,?,?
COc1ccc(-c2nc3ccccn3c2NCc2ccc3c(c2)OCO3)cc1,.,14µM,4.8µM,?,.,?
Cn1c(=O)[nH]c2nnc(-c3ccc(Cl)c(Cl)c3)nc2c1=O,/,/,3.38µM,?,?,0.708µM
CN(C)c1cccc(C(=O)Nc2ccc(N3CCOCC3)cc2)c1,.,?,21.3µM,?,?,.
COc1cccc(NC(=O)c2ccccc2C(F)(F)F)c1,.,.,.,.,.,.
Cc1cc(N(C)C)ccc1N=Nc1ccc2ncccc2c1,/,/,0.426µM,0.891µM,4.61µM,3.16µM
CC(C)Cc1cc(C(=O)Nc2c(F)cc(F)cc2Br)no1,.,.,?,.,?,.
CCCc1ccc(-c2cc(NC(=O)CSc3nnc(N)s3)n(-c3ccccc3)n2)cc1,/,/,0.21µM,1.3µM,?,2.5µM
CC(C)Oc1cccc(C(=O)NC(=S)Nc2ccccc2)c1,.,11.2µM,2.39µM,3.16µM,?,?
CCOC(=O)c1cnc2c(-c3ccccc3)cnn2c1N,.,10µM,0.6µM,0.5µM,?,0.63µM
Cn1cc(S(=O)(=O)Nc2ccc3c(c2)OCCO3)cn1,/,/,?,.,?,.
CN(C)c1ccc(N/C=C/C(=O)c2ccccc2)cc1,4µM,3.2µM,0.27µM,3.2µM,0.73µM,2.8µM
O=C(CSc1nnc(NC(=O)c2ccccc2F)s1)Nc1ccccc1F,.,.,2.69µM,3.55µM,?,?
CCC(=O)c1ccc(N2CCC(C)CC2)c(F)c1,.,/,21µM,.,.,.
CCOc1c(Br)cc(C2CC(=O)Nc3cc4c(cc32)OCO4)cc1OC (stereo unspecified),/,.,.,/,/,/
COc1ccc(CN(CC(=O)NC2CCCC2)C(=O)CCC(=O)Nc2nc(C)cs2)cc1,/,/,.,.,.,.
O=C(NCc1cccs1)C1CC(c2ccc(Cl)cc2)=NO1 (stereo unspecified),.,/,?,.,.,.
FC(F)(F)c1cc(-c2cccs2)nc2nc(N3CCOCC3)sc12,.,.,.,.,.,.
CC(C)n1c(/C=C/c2ccccc2)nc2ccccc21,.,11µM,2.4µM,?,?,?
Cc1c(C(=O)O)cccc1-c1ccc(/C=N/Nc2ccc(Br)cc2)o1,.,/,12µM,?,?,?
CCc1cccc(NC(=O)C2CCCN2S(=O)(=O)c2ccccc2C(F)(F)F)c1 (stereo unspecified),/,/,.,.,?,.
CCOc1ccc(N2CC(C(=O)Nc3ccc(S(=O)(=O)Nc4nccs4)cc3)CC2=O)cc1 (stereo unspecified),/,/,.,.,.,.
CCC(C)n1c(/C=C/c2ccccc2)nc2ccccc21 (stereo unspecified),.,.,12µM,.,.,.
O=C(NC(=S)Nc1ccc(O)cc1)c1ccccc1Cl,.,?,?,4µM,?,?
O=C(N/N=C/C(Cl)=C/c1ccccc1)c1ccccn1,.,13µM,4.8µM,1.8µM,?,4µM
SMILES,Luc counter,SMN2 splice up,FLuc counter,Rab9 prom act,ELG1 genotoxic,NPC1 promoter act
CCOC(=O)CCCc1ccc(/C(C)=N/NC(N)=S)cc1,/,/,.,.,.,.
O=c1ccc(-c2ccc(S(=O)(=O)Nc3ccc(F)cc3)s2)n[nH]1,/,/,.,.,.,.
COC(=O)c1sccc1NS(=O)(=O)c1ccccc1,/,/,.,.,.,.
Cc1cc(Cl)ccc1OCC(=O)Nc1cccc(S(=O)(=O)N2CCCC2)c1,/,/,9.53µM,.,.,.
CC(=C/c1ccco1)/C=N/N1CCN(c2ccccc2)CC1,10µM,?,2.7µM,1.8µM,?,2.5µM
CCC(COC)NC(=O)CCc1nnc(Cc2cccc(C(F)(F)F)c2)o1 (stereo unspecified),.,/,?,.,.,.
C=CCn1c(C)cc(-c2csc(NCC)n2)c1C,.,/,15µM,.,.,.
COc1ccccc1-c1noc(-c2cccnc2)n1,.,.,?,.,21µM,.
Cc1ccc(NC(=O)COC(=O)CCc2ccccc2)c(Cl)c1,/,/,17µM,.,.,.
COc1ccccc1-c1cc(-c2ccccc2)nc(=O)[nH]1,/,/,.,.,.,.
